Rows were chosen to be rich in hits. Some 5.9% of all compounds tested hit in one or more screens of this group.
TGFb inhibitor = blocks TGF-b signaling; HepG2 CAGA-GFP TGF-b/SMAD3 reporter, GFP fluorescence, 18 h; TGF-beta stimulated, 500 pg/mL final; Potency, µM (doses to about 46.1 µM), inactives show at the highest dose activity, negative = inhibition, actives largely listed as inhibitors; 410,000 compounds, 1.2% hits; also: % is scaled to controls: 0 for no effect and ±100 for the full control effect; nearly all actives have a fitted effect of over 65% in size
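Inhibition of TGF-beta-driven CAGA-GFP reporter expression in HEPG2 cells is measured by cellular GFP fluorescence after 18 h stimulation with 500 pg/mL recombinant TGF-beta in 1% FBS medium at 37 degrees C.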
KB-3-1 cytotox = kills parental KB-3-1 adenocarcinoma cells. AID 1347075. 400,000 compounds, 1.4% hits. Potency, µM (highest dose often 46.1 µM), hits mostly cytotoxic. KB-3-1 viability, CellTiter-Glo ATP luminescence, 72 h; also: % is scaled to controls: 0 for no effect and ±100 for the full control effect; nearly all actives have a fitted effect of over 60% in size
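Luminescent ATP read-out (CellTiter-Glo) measures survival of drug-naive KB-3-1 cells after 72 h compound exposure at 37 °C. Titration series was screened from lowest to highest concentration, with DMSO vehicle plates as background controls.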
KB-V1 MDR tox = KB-V1 MDR subline cytotoxicity. KB-V1 MDR cells viability, CellTiter-Glo, 72 h. Potency, µM (doses to about 46.1 µM), hits mostly cytotoxic. 400,000 compounds, 3.4% hits; also: % is scaled to controls: 0 for no effect and ±100 for the full control effect; nearly all actives have a fitted effect of over 60% in size
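KB-V1 cells (P-gp-expressing MDR subline of KB-3-1) in phenol-red-free DMEM with 10% FBS were exposed to library compounds over a concentration series for 72 h at 37 degrees C. Viability read by CellTiter-Glo luminescence; concentration-effect curves fitted after normalization.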
ATXN viability = cell viability loss in ATXN counter-screen. S2 cells (HEK-293 line with an ATXN2-luciferase reporter) viability, CellTiter-Fluor protease fluorescence, 24 h. Potency, µM (titrated, usually from 56.7 µM), usual class: cytotoxic. 400,000 compounds, 0.49% hits; also: nearly all actives have a fitted effect of over 40% in size
HepG2 tox = counter-screen for TGF-b inhibitors: cytotoxicity in HepG2 cells; Potency, µM (titrated, usually from 46.1 µM), for the others: top-dose activity change, negative = cytotoxicity, most hits filed as cytotoxic; HepG2 CAGA-GFP viability, ATP luminescence, 18 h; 410,000 compounds, 0.76% hits
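HepG2 CAGA-GFP cells (1000/well, DMEM with 1% FBS) received compound, then TGF-beta at 500 pg/mL final, and were incubated 18 hours at 37 degrees C. Viability was read by CellTiter-Glo luminescence. Media-only wells were set as complete cell-killing and DMSO as no toxicity.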
ATXN2 expr inh = ATXN2 expression inhibition; HEK-293 ATXN2-luciferase reporter, luminescence, 24 h; AID 1745845; Potency, µM (highest dose often 57 µM), for the others: at the top dose activity change, negative = inhibition, most hits filed as inhibitors; 360,000 compounds, 0.72% hits; also: % is scaled to controls: 0 for no effect and ±100 for the full control effect; nearly all actives have a fitted effect of over 55% in size
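qHTS (up to 57 uM final) was run with 24 h compound exposure of reporter cells at 37 °C. Each well was multiplexed: SteadyGlo luminescence measured ATXN2-luciferase expression after a fluorogenic Gly-Phe-AFC viability readout (25 uM final).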
Starred values were filed as active, the others as inactive; i = inactive; ? = inconclusive; . = no result given. Calls follow the shape of the dose curve; as a rule, active = well fitted curve in the direction sought with a large enough effect; inconclusive = small, poorly fitted or top-dose-only effect, or another doubt; inactive = no such curve, though single readings can be large; an effect the other way counts as inactive or inconclusive. Potency is read from the fitted curve at half-maximal effect.

SMILES	TGFb inhibitor	KB-3-1 cytotox	KB-V1 MDR tox	ATXN viability	HepG2 tox	ATXN2 expr inh
CCOC(=O)c1c(-c2ccc(C)cc2)csc1NC(=O)c1nc(SC(C)C)ncc1Cl	-6%	i	i	?	-4%	6%
COC(=O)C1=CN(c2ccc(OC)cc2)C=C(C(=O)OC)C1c1ccc(C)c([N+](=O)[O-])c1	1%	?	3.3µM*	i	4%	-3%
CCN(C(=O)CCS(=O)(=O)c1cc(Br)cc2c1N(C(=O)C1CC1)CC2)c1cccc(C)c1	3%	i	i	i	2%	-2%
CC(=O)Nc1cccc(NC(=O)c2c(-c3ccccc3Cl)noc2C)c1	-6%	i	16µM*	i	-1%	3%
COC(=O)C(C(=O)OC)C(CC(=O)c1ccc(C)cc1)c1cc(OC)c(OC)c(OC)c1 (stereo not given)	19%	i	i	i	-10%	-18%
COc1ccc(NC(=O)c2cc3c(s2)CCC(C)C3)cc1S(=O)(=O)N1CCOCC1 (stereo not given)	?	i	3.7µM*	?	-22%	?
S=C(Nc1ccc2nsnc2c1)NC1CCCCC1	-7%	i	16µM*	i	-3%	48%
O=C(CN1N=C(c2ccccc2)CCC1=O)NCCN1CCc2ccccc2C1	?	i	9.2µM*	i	-19%	-5%
COc1cc(-c2noc(CCCC(=O)NCc3ccccc3)n2)cc(OC)c1OC	-4%	i	6.5µM*	i	-8%	-8%
COc1ccc(/C=C2\SC(=S)N(CCC(=O)N3CCOCC3)C2=O)cc1	-2%	i	i	0.2µM*	1%	98%
COc1ccc(-c2noc(-c3ccc(NCCc4ccccc4)c([N+](=O)[O-])c3)n2)cc1	-4%	i	i	i	2%	14%
CCOC(=O)c1ccc(NC(=O)c2c(NCc3cc(OC)ccc3OC)sc3c2CCC3)cc1	-25%	i	i	?	-30%	0%
O=C(Nc1ccc(Cl)cc1C(=O)Nc1ccc(Br)cn1)c1ccco1	5%	i	5.2µM*	i	-22%	1%
COc1cc(OC)c(C(=O)OCC(=O)N2CCN(S(=O)(=O)c3ccc(C)cc3C)CC2)cc1OC	5%	i	16µM*	i	13%	-4%
O=C(O)c1ccc(N=Cc2c(O)ccc3oc4c(c23)CCCC4)cc1	?	i	i	i	-22%	.
COc1ccc(NC(=O)C2CC(=O)N(Cc3ccc(C)cc3)C2)cc1S(=O)(=O)N1CCCCC1 (stereo not given)	-17%	i	i	i	-38%	-8%
C[C@]12C=CC(=O)N[C@@H]1CC[C@H]1[C@H]3CC[C@@H](C(=O)Nc4cc(C(F)(F)F)ccc4C(F)(F)F)[C@@]3(C)CC[C@@H]12	.	.	.	.	.	-27%
Cc1c(C(=O)NC(C)(C)CO)sc2ncnc(NCCN(C)C)c12	.	.	.	i	.	.
Fc1ccc(C(NCCc2ccccc2)c2nnc(-c3ccccc3Cl)o2)cc1 (stereo not given)	?	i	i	?	-19%	-11%
O=C(COc1ccccc1C(=O)Nc1ccccc1)Nc1ccc(Br)cc1	1%	i	i	.	-6%	.
CC1=C([N+](=O)[O-])C(c2ccccc2)C2=C(N1)c1ccccc1C2=O (stereo not given)	?	0.82µM*	4.6µM*	i	-12%	?
O=C(COc1ccc(C(=O)c2ccc(F)cc2)cc1)Nc1cccc(S(=O)(=O)N2CCOCC2)c1	?	i	12µM*	?	5%	0%
Cc1nc(NCCN2CCOCC2)c2nnn(Cc3c(F)cccc3Cl)c2n1	5%	i	18µM*	i	6%	-11%
COc1ccc(C)cc1S(=O)(=O)Nc1cc2c3c(c1)CC(=O)N3CCC2	-1%	?	i	i	-24%	15%
CC(C)Oc1ccc(C(=O)NC2CCCCC2)cc1	0%	i	i	i	3%	46%
SMILES	TGFb inhibitor	KB-3-1 cytotox	KB-V1 MDR tox	ATXN viability	HepG2 tox	ATXN2 expr inh
O=C(Nc1cc(F)ccc1F)C1COc2ccccc2C1 (stereo not given)	20%	i	i	i	-4%	3%
C(=Nc1cnc2ccccc2c1)c1ccncc1	13%	?	i	.	5%	.
CCOC(=O)c1c(S(=O)(=O)N2CCCC(C(=O)N3CCN(c4cc(C)ccc4C)CC3)C2)c(C)n(C)c1C (stereo not given)	?	i	?	i	-9%	3%
CCN(CC)S(=O)(=O)c1nnc(NC(=O)c2ccc(C)cc2)s1	-28%	i	i	.	3%	.
CCn1c(COc2ccccc2)nnc1SCC(=O)Nc1cc(OC)ccc1OC	?	i	13µM*	i	-1%	-16%
CN(C)CCNC(=O)c1cccc(-c2cc(NC=O)c3ncc(-c4cccc(C(F)(F)F)c4)n3c2)c1	?	i	i	28µM*	20µM*	22µM*
COCCCn1c(C2CCCCC2)nc2oc3cc(OC)ccc3c(=O)c2c1=O	1%	?	23µM*	?	-1%	-1%
CCOC(=O)N(C(=O)c1ccccc1)c1ccccc1	?	i	i	.	-20%	.
COc1cc(-c2ccc3sc(-c4ccsc4)c(C#CCO)c3c2)cc(OC)c1OC	16µM*	i	i	?	-34%	25µM*
COc1ccccc1N1CCN(C(=O)c2cnn(-c3ccc(F)cc3F)c2C2CCNCC2)CC1	32%	i	?	i	-13%	-4%
CC(=O)/C(C#N)=C1\NC(=O)C(Cc2ccccc2Cl)S1 (stereo not given)	61%	3.3µM*	?	i	-33%	-24%
O=C(Nc1ccc2oc(=O)ccc2c1)c1ccc(-c2cccc([N+](=O)[O-])c2)o1	34%	26µM*	i	.	22%	-38%
O=C(N/N=C/c1cc(Br)ccc1O)c1ccncc1	?	?	i	i	-43%	2.8µM*
Cc1ccc(CN2CCSc3ccc(C(=O)N4CCN(c5cc(C)ccc5C)CC4)cc32)cc1	3%	i	i	i	-2%	11%
